Holding throughout (assay): qHTS profiling for inhibitors of Plasmodium falciparum proliferation (AID 504749); further: nearly all actives have a fitted effect of over 60% in size
Details in all cases: P. falciparum in erythrocytes, SYBR Green DNA, 72 h; series mostly up to 28.7 µM
For orientation: In qHTS, concentration-response curves come from the screen itself.

Test [1] deals with CP305. The essentials: (§1)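 Readout was DNA-dye fluorescence from lysed cultures, ex 485/em 535 nm. Parasitized red cells had grown 72 h with compound; data scaled between 0.29 uM artemisinin and DMSO wells and corrected using vehicle-only plates.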
For test [2], the system named is CP315. The essentials:
as §1

The test system of test [3] is CP325. The essentials:
as §1

For test [4], the system named is CP329. The essentials:
as §1

Test [5] relates to CP335. The essentials: as §1
For test [6], the system named is DFO2036. The essentials: as §1
For test [7], the system named is DIV14. The essentials: as §1
For test [8], the system named is DIV17. The essentials: as §1
The subject of test [9] is DIV30. The essentials: as §1
Test [10] has as its system Dd2. The essentials:
as §1

The subject of test [11] is ECU. The essentials:
as §1

For test [12], the system named is FAB9. The essentials: as §1
Test [13] concerns GB4. The essentials:
as §1

The subject of test [14] is HB3. The essentials:
as §1

Test [15] deals with ICS. The essentials: as §1
The test system of test [16] is JCK. The essentials:
as §1

Test [17] concerns N140. The essentials: as §1
The test system of test [18] is P93_24. The essentials:
as §1

In test [19] the test system is P94_40. The essentials: as §1
Test [20] has as its system PAD. The essentials: as §1

The results in this text go back to PubChem BioAssay (NCATS).

Results filed as inconclusive are left out. Active and inactive are the calls of the source. The call rests on the fitted dose curve; in most records, active means well fitted inhibition curve with a large enough effect; inconclusive means small, poorly fitted or top-dose-only effect; inactive means flat fitted curve, though single readings scatter.
Potency means the concentration at half of the fitted maximal effect.

On to `CC(CC=O)CCCC(C)(C)O` (centres undefined), for which the Potency result in test [1], in test [2], in test [3], in test [4], in test [5] and in [6] was “inactive” throughout. The Potency entry in [7], in test [8], in [9], in [10], in test [11] and in test [12] was “inactive” in each case. The Potency entry in test [13], in [14], in test [15], in test [16], in test [17] and in test [18] was “inactive” throughout. For the same compound, the Potency entry in test [19] and in test [20] was “inactive” throughout.

Turning to `CC(C)(C)CC(C)(C)c1cc(Cc2cc(C(C)(C)CC(C)(C)C)cc(-n3nc4ccccc4n3)c2O)c(O)c(-n2nc3ccccc3n2)c1`, the Potency result in test [1], in test [2], in test [3], in test [4], in test [5] and in [6] was “inactive” each time. The Potency result in [7], in [8], in [9], in test [10], in [11] and in test [12] was “inactive” in each case. Besides, the Potency entry in [13], in test [14], in test [15], in [16], in [17] and in test [18] was “inactive” each time. Besides, the Potency entry in [19] and in test [20] was “inactive” throughout.

For the compound `CC(C)(COP(=O)(O)OP(=O)(O)OC[C@H]1O[C@@H](n2cnc3c(N)ncnc32)[C@H](O)[C@@H]1OP(=O)(O)O)C(O)C(=O)NCCC(=O)NCCS` (some centres undefined), the Potency result in [1], in [2], in test [3], in [4], in [5] and in test [6] was “inactive” throughout. Moreover, the Potency result in [7], in [8], in test [9], in test [10], in test [11] and in test [12] was “inactive” throughout. Besides, the Potency entry in test [13], in [14], in [15], in test [16], in test [17] and in test [18] was “inactive” in each case. The Potency result in [19] and in test [20] was “inactive” each time.

With `C[C@H](CCC(=O)O)[C@H]1CC[C@H]2[C@@H]3CC[C@@H]4C[C@H](O)CC[C@]4(C)[C@H]3C[C@H](O)[C@]12C`, the Potency entry in [1], in [2], in test [3], in test [4], in test [5] and in test [6] was “inactive” throughout. Also, the Potency result in [7], in test [8], in [9], in test [10], in [11] and in test [12] was “inactive” throughout. Besides, the Potency entry in [13], in test [14], in test [15], in test [16], in [17] and in test [18] was “inactive” in each case. Moreover, the Potency entry in test [19] and in test [20] was “inactive” throughout.

Take `C=C(C)C1CC=C(C)CC1` (centres undefined): the Potency entry in test [1], in test [2], in [3], in test [4], in test [5] and in test [6] was “inactive” each time. For the same compound, the Potency result in test [7], in [8], in test [9], in test [10], in [11] and in test [12] was “inactive” each time. In addition, the Potency result in [13], in test [14], in [15], in test [16], in [17] and in [18] was “inactive” throughout. Besides, the Potency entry in test [19] and in [20] was “inactive” each time.

On to `CN(CCO)CC(O)Cn1cnc2c1c(=O)n(C)c(=O)n2C` (centres undefined) (tested in a mixture with another compound), for which the Potency result in test [1], in test [2], in [3], in test [4], in test [5] and in test [6] was “inactive” in each case. For the same compound, the Potency result in [7], in test [8], in [9], in [10], in [11] and in test [12] was “inactive” each time. Further, the Potency entry in test [13], in test [14], in [15], in [16], in [17] and in test [18] was “inactive” throughout. For the same compound, the Potency entry in test [19] and in [20] was “inactive” each time.

As for `Cc1ncc(COP(=O)(O)O)c(CN)c1O`, the Potency entry in test [1], in test [2], in test [3], in test [4], in test [5] and in test [6] was “inactive” in each case. Moreover, the Potency entry in test [7], in test [8], in test [9], in test [10], in [11] and in test [12] was “inactive” throughout. Moreover, the Potency result in test [13], in test [14], in [15], in test [16], in test [17] and in [18] was “inactive” in each case. Further, the Potency entry in [19] and in [20] was “inactive” throughout.

`O=C1NCCN1c1ncc([N+](=O)[O-])s1`: the Potency entry in test [1], in test [2], in [3], in test [4], in test [5] and in [6] was “inactive” throughout. For the same compound, the Potency result in test [7], in [8], in test [9], in test [10], in test [11] and in test [12] was “inactive” each time. For the same compound, the Potency entry in test [13], in [14], in test [15], in test [16], in test [17] and in test [18] was “inactive” throughout. Also, the Potency entry in test [19] and in test [20] was “inactive” in each case.

With `CC(=O)[C@H]1CC[C@H]2[C@@H]3C=CC4=CC(=O)CC[C@@]4(C)[C@H]3CC[C@]12C`, the Potency result in test [1], in test [2], in test [3], in [4], in [5] and in test [6] was “inactive” in each case. In addition, the Potency result in test [7], in test [8], in test [9], in [10], in test [11] and in test [12] was “inactive” throughout. The Potency entry in test [13], in test [14], in [15], in [16], in test [17] and in test [18] was “inactive” throughout. For the same compound, the Potency result in test [19] and in [20] was “inactive” in each case.

As for `CN1c2c(nc(N)[nH]c2=O)NCC1CNc1ccc(C(=O)NC(CCC(=O)O)C(=O)O)cc1` (centres undefined), the Potency result in test [1], in test [2], in test [3], in test [4], in [5] and in [6] was “inactive” throughout. For the same compound, the Potency result in [7], in test [8], in test [9], in test [10], in [11] and in test [12] was “inactive” each time. Moreover, the Potency result in [13], in [14], in test [15], in [16], in [17] and in test [18] was “inactive” in each case. For the same compound, the Potency result in test [19] and in [20] was “inactive” each time.

In the case of `c1ccc2c(c1)Sc1ccccc1N2CCN1CCCC1`, the Potency in test [1] was 15.1 µM (active); in test [2] it was 12 µM (active); in test [3], 15.1 µM (active); in test [4], 15.1 µM (active); in test [5], 9.53 µM (active); in [6] it was 10 µM (active). The Potency in [7] was 6.01 µM (active); in test [8] it was 6.75 µM (active); in test [9], 12 µM (active); in [10], 5.62 µM (active); in [11] it was 10 µM (active); in test [13] it was 7.57 µM (active). Also, the Potency in test [15] was 3.98 µM (active); in test [17], 7.94 µM (active); in [18], 7.08 µM (active); in [19] it was 7.94 µM (active); in test [20], 7.94 µM (active). Besides, the Potency result in test [12] and in test [16] was “inactive” in each case.

As for `C=CCCCCCCCCC(=O)OC`, the Potency result in [1], in test [2], in test [3], in [4], in test [5] and in test [6] was “inactive” throughout. Besides, the Potency result in test [7], in test [8], in test [9], in test [10], in [11] and in test [12] was “inactive” each time. The Potency entry in test [13], in [14], in [15], in test [16], in test [17] and in [18] was “inactive” each time. For the same compound, the Potency entry in test [19] and in [20] was “inactive” each time.

In the case of `CC(C)(Oc1ccc(C2CCCc3ccccc32)cc1)C(=O)O` (centres undefined), the Potency result in test [1], in [2], in [3], in test [4], in test [5] and in [6] was “inactive” in each case. The Potency entry in test [7], in test [8], in [9], in test [10], in test [11] and in test [12] was “inactive” each time. Also, the Potency result in [13], in test [14], in test [15], in test [16], in test [17] and in test [18] was “inactive” in each case. The Potency entry in test [19] and in test [20] was “inactive” in each case.
